Measured values reported in PubChem BioAssay AID624483 (NMMLSC, 2012).
Hit rate of the full screen: of about 360,000 compounds, about 11,000 (3.1%) were called active. Another 2% or so got no clear call; they are omitted. The list comes from a sample in which actives are over-represented; it also holds similar structures and randomly drawn compounds. Values without a mark were called inactive. Cut-off read from the data, not from the text of the source: active = fluorescence intensity above about 16000; inconclusive = no clear call, values can overlap the other calls; inactive = below that.

Test: counter-screen for toxin protease inhibitors: compound fluorescence, primary screen, artefact control for toxin protease inhibitor project, biochemical, multiplex microsphere, HTS (AID 624483)
Details: compound autofluorescence counterscreen, microsphere flow cytometry; stronger effect = higher value

In order of rising fluorescence intensity:
1. CCn1c2ccccc2c2cc(NC(=O)COC(=O)c3cc(S(=O)(=O)N4CCCCC4)ccc3Cl)ccc21  1830
2. COc1ccccc1NC(=O)c1c(Br)cnn1C  2020
3. CC(C)COP(=O)(c1ccc(N(C)C)cc1)C(Nc1ccccc1)c1cccnc1 (configuration not stated)  2300
4. COC(=O)c1ccc(C(=O)OC)c(NC(=S)N2CCN(c3cc(Cl)ccc3C)CC2)c1  2510
5. CC(=NCC1CCCO1)c1c(O)[nH]c(=O)[nH]c1=O (configuration not stated)  2530
6. O=C(NCc1cccs1)c1ccc(Br)o1  2540
7. CCn1c2ccccc2c2cc(NC(=S)N3CCOCC3)ccc21  2580
8. CCOC(=O)C1CCCN(C(=O)c2cc(-c3cccs3)oc2C)CC1 (configuration not stated)  2870
9. COc1ccc2oc(N)nc2c1  2890
10. COc1cccc(N2CCN(C3CC(=O)N(c4ccc(Cl)cc4)C3=O)CC2)c1 (configuration not stated)  2900
11. COc1ccc2oc(=N)c(C(=O)Nc3ccc(Br)cc3)cc2c1  2900
12. COCCn1c(CN2CCC(Cc3ccccc3)CC2)nc2c1c(=O)n(C)c(=O)n2C  2950
13. CCOC(=O)C1(C)CCCN(C(=O)c2cccc(Cl)c2)C1 (configuration not stated)  3450
14. O=C(COC(=O)CNC(=O)c1ccco1)Nc1ccc(F)cc1  3560
15. CC1CCN(Cc2nc3c(c(=O)n(C)c(=O)n3C)n2CCc2ccccc2)CC1  3630
16. COc1ccc2cc(C(=O)NCC3CCCO3)[nH]c2c1 (configuration not stated)  3630
17. CCN(CCN(C)C)C(=O)c1ccc2nc(C)c(N(C)C(=O)CCc3ccccc3)n2c1  3720
18. Cc1ccccc1C(=O)Nc1ccccc1NC(=O)c1ccccc1C  3760
19. CC(C)CCn1cnc2c1c(=O)n(CC(=O)NC(N)=O)c(=O)n2Cc1ccccc1  3800
20. CSc1ccc(CNC(=O)C2(C)CCCN2C)cc1 (configuration not stated)  3920
21. CC1(C)CC(N(Cc2ccccc2)C(=O)Cc2ccccc2)CCO1 (configuration not stated)  4030
22. Cc1cc(C(=O)N2CCCC2(C)C(=O)O)c(C)o1 (configuration not stated)  4080
23. CC1(Oc2cccc(F)c2)CCN(Cc2ccccc2OC(F)F)C1 (configuration not stated)  4130
24. Cc1c(S(=O)(=O)NCc2ccccc2)c(=O)n(C)c(=O)n1C  4270
25. CC(C)NS(=O)(=O)c1ccc(OCC(=O)Nc2ccc3c(c2)OCCO3)cc1  4280
26. Cc1cccc(C)c1Cn1c(C)c(C(=O)NCc2cccc(Cl)c2)sc1=O  4280
27. CCOc1ccc(CCN2C(=O)C(=O)N([C@@H](Cc3ccc(O)cc3)CN3CCC[C@H]3CN3C(=O)C(=O)NC[C@@H]3CC(C)C)C[C@@H]2Cc2ccccc2)cc1  4410
28. CC(C)Cn1cnc2c1c(=O)n(CC(=O)NN)c(=O)n2Cc1ccccc1  4610
29. CC(=NCc1ccc2c(c1)OCO2)c1c(O)[nH]c(=O)[nH]c1=O  4690
30. O=C1CC2(CC(c3ccc(Cl)cc3)=NO2)C(=O)N1c1ccccc1 (configuration not stated)  5420
31. Cc1ccc(NC(=O)[C@H](Cc2ccccc2)NC(=O)CC[C@H]2O[C@@H](n3ccc(=O)[nH]c3=O)[C@H](O)[C@@H]2O)cc1C  5530
32. O=C(COC(=O)c1ccc[nH]c1=O)Nc1ccc2c(c1)OC(F)(F)O2  5560
33. Cc1ccc2c(c1)nnc1nnc(SCC(=O)O)n12  6320
34. CC1CCN(S(=O)(=O)c2ccc(S(=O)(=O)NCc3ccco3)cc2)CC1  6420
35. C=C(C)c1cccc(C(C)(C)NC(=O)NC2CCCC2)c1  9090
36. N#Cc1ccc(-c2ccc(Cl)cc2)nc1Oc1ccc(F)cc1  9640

In the case of O=C(COc1ccc2c(C(F)(F)F)cc(=O)oc2c1)Nc1ccc2c(c1)OCCO2, the fluorescence intensity is reported as 23100 (active).
In the case of COC(=O)c1ccc(C(=O)Nc2cc(Cl)ccc2Cl)cc1NC(=O)c1ccccc1C, the fluorescence intensity is reported as 23700 (active).
For COc1ccc(C2=NOC3(CC(=O)N(c4ccc(Cl)cc4)C3=O)C2)c(OC)c1 (configuration not stated), the fluorescence intensity was 20500 (active).
For COc1ccc2oc(=O)c(C(=O)O)cc2c1, the fluorescence intensity was 20900 (active).
With CC(=NC1CCN(Cc2ccccc2)CC1)c1c(O)[nH]c(=O)[nH]c1=O the fluorescence intensity was 22800 (active).
For CC(=NC1CCN(Cc2ccccc2)CC1)c1c(O)n(C)c(=O)n(C)c1=O, the fluorescence intensity was 22500 (active).
In the case of CCn1c2ccccc2c2cc(NC(=O)C/C(C)=N/NC(=O)c3ccccc3N)ccc21, the fluorescence intensity is reported as 23100 (active).
With Cn1ncc(Br)c1C(=O)NCc1cccs1 the fluorescence intensity was 23700 (active).
With Clc1ccc(Cl)c(Oc2ccc(Oc3nc(Cl)ccc3Cl)cc2)n1 the fluorescence intensity was 16400 (active).
For O=C(COC(=O)c1ccccc1NC(=O)c1ccco1)Nc1ccc2c(c1)OC(F)(F)O2, the fluorescence intensity was 21800 (active).
In the case of CC(C)Cn1cnc2c1c(=O)n(CC(O)c1ccccc1)c(=O)n2CC(C)C (configuration not stated), the fluorescence intensity is reported as 16100 (active).
